Test results published in PubChem BioAssay (Tox21).
Inconclusive results are not listed. The source made the active and inactive calls. Unless noted, the call rests on the fitted dose curve; in most records, active means well fitted curve in the direction sought with a large enough effect in the repeat runs; inconclusive means weak or mixed curves; inactive means no such curve, though single readings can be large; an effect the other way counts as inactive or inconclusive.

How the values were obtained:
[1] = qHTS assay to identify small molecule antagonists of the vitamin D receptor (VDR) signaling pathway - cell viability counter screen (AID 743225); further: nearly all actives have a fitted effect of over 50% in size
Procedure, shortened: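 Compounds were pinned onto VDR-bla HEK 293T cells together with 1-alpha,25-dihydroxyvitamin D3 at 3 nM final. After 16 h at 37C and 5% CO2 plus the reporter readout, cell viability was measured by CellTiter-Glo luminescence (30 min, room temperature).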

[2] = qHTS assay to identify small molecule agonists of the NFkB signaling pathway (AID 1159509; active means well fitted curve in the direction sought with a large enough effect in the signal ratio in the repeat runs, not every such curve was filed as active; the % refers to the signal ratio; further: series mostly up to about 61 µM)
Procedure, shortened: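 Beta-lactamase reporter assay run in quantitative high-throughput format on an NF-kB-responsive ME-180 line, with 5 hr compound treatment and a FRET-based blue/green fluorescence readout.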

[3] = qHTS assay to identify small molecule agonists of the NFkB signaling pathway - cell viability counter screen (AID 1159515; calls by dose curve; further: series mostly up to about 61 µM; nearly all actives have a fitted effect of over 55% in size)
Procedure, shortened: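 Cells are seeded (2,000 NFkB-bla ME-180 per well), rested overnight, and dosed with DMSO-dissolved compounds for 5 hr at 37 C. Viability is then read by CellTiter-Glo luminescence after 30 min at room temperature.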

[4] = qHTS assay to identify small molecule agonists of the endoplasmic reticulum stress response signaling pathway (AID 1159516; active means well fitted activation curve with a large enough effect in the signal ratio in the repeat runs, not every such curve was filed as active; the % refers to the signal ratio)
Procedure, shortened: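 Cells are seeded at 1,500 per well and incubated overnight. Compounds in DMSO are added for 5 hr at 37 C, then beta-lactamase FRET substrate for 2 hr at room temperature, and fluorescence at 460 and 530 nm is measured.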

[5] = qHTS assay to identify small molecule agonists of the endoplasmic reticulum stress response signaling pathway - cell viability counter screen (AID 1159517; calls by dose curve;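 further: HeLa cells carrying an ER stress response element beta-lactamase reporter; series mostly up to about 61 µM; nearly all actives have a fitted effect of over 50% in size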)
Procedure, shortened: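 Cytotoxicity of test compounds toward ESRE-bla HeLa cells was assessed after 5 hr exposure. The luminescent CellTiter-Glo signal was measured 30 min after reagent addition.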

[6] = qHTS assay to identify small molecule antagonists of the retinoid-related orphan receptor gamma (ROR-gamma) signaling pathway - cell viability counter screen (AID 1159520); further: nearly all actives have a fitted effect of over 50% in size
Procedure, shortened: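 Tet-on ROR gamma CHO cells (1,000/well) were plated 4 hr, given compounds in DMSO for 2 hr at 37 C, then induced with 1 uM final doxycycline for 16 hr. Viability was read as ATP by CellTiter-Glo luminescence after 30 min.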

[7] = target: Nuclear receptor ROR-gamma (Homo sapiens) (UniProt P51449); assay: qHTS assay to identify small molecule antagonists of the retinoid-related orphan receptor gamma (ROR-gamma) signaling pathway (AID 1159521;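 further: CHO cells with doxycycline inducible ROR-gamma driving an RORE luciferase reporter; top concentration of the series differs between compounds; nearly all actives have a fitted effect of over 50% in size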)
Procedure, shortened: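 Test compounds were applied to Tet-on RORγ CHO cells 2 h ahead of doxycycline hyclate (1 uM final). Luciferase reporter activity was quantified by luminescence after 16 h at 37 C and 5% CO2.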

[8] = qHTS assay to identify small molecule agonists of the AP-1 signaling pathway - cell viability counter screen (AID 1159525; calls by dose curve; further: nearly all actives have a fitted effect of over 55% in size)
Procedure, shortened: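 Each titration point was normalised to DMSO and tetra n-octyl ammonium bromide controls. The read was Cell Titer Glo luminescence after 30 min at RT, following 5 h compound exposure of ME-180 AP-1-bla cells at 37 °C.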

[9] = qHTS assay to identify small molecule agonists of the AP-1 signaling pathway (AID 1159526; calls by dose curve)
[10] = target: Retinoic acid receptor RXR-alpha (Homo sapiens) (UniProt P19793); assay: qHTS assay to identify small molecule agonists of the RXR signaling pathway (AID 1159527; calls by dose curve; further: nearly all actives have a fitted effect of over 35% in size; further: potency means the concentration at half of the fitted maximal effect)
Procedure, shortened: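 Using 9-cis retinoic acid as the reference agonist, chemicals were tested in HEK 293T cells […] for 16 hr; substrate loading lasted 2 hr at room temperature.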

[11] = qHTS assay to identify small molecule agonists of the RXR signaling pathway - cell viability counter screen (AID 1159529)
Procedure, shortened: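 Compounds dissolved in DMSO were pinned onto HEK 293T cells carrying a beta-lactamase reporter under RXR-alpha control and incubated 16 hr. Cytotoxicity was then quantified by CellTiter-Glo luminescence.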

[12] = qHTS assay to identify small molecule antagonists of the retinoid acid receptor (RAR) signaling pathway - cell viability counter screen (AID 1159551); further: nearly all actives have a fitted effect of over 35% in size
Procedure, shortened: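 Cells (C3RL4) are plated, incubated overnight, dosed with compound in DMSO, then given retinol at 1 uM final. After 6 h at 37 C, CellTiter-Glo is added and luminescence read following 30 min at room temperature.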

[13] = qHTS assay to identify small molecule antagonists of the retinoic acid receptor (RAR) signaling pathway (AID 1159552; further: nearly all actives have a fitted effect of over 50% in size; further: potency means the concentration at half of the fitted maximal effect)
Procedure, shortened: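 Test chemicals and DMSO controls were pin-transferred onto C3RL4 cells a day after seeding; retinol (1 uM final) followed at once. Luminescent reporter output was quantified after 6 hr of co-incubation and 30 min with detection reagent.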

[14] = qHTS assay to identify small molecule agonists of the retinoic acid receptor (RAR) signaling pathway (AID 1159553)
Procedure, shortened: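 Seed C3RL4 reporter cells at 1,000 per well and incubate overnight at 37 C. Add compounds in DMSO, incubate 6 hr. Add luciferase reagent, wait 30 min at room temperature, read luminescence.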

Measured: Potency

Chain of Retinoic acid receptor RXR-alpha (Homo sapiens) (P19793 whole entry, looked up): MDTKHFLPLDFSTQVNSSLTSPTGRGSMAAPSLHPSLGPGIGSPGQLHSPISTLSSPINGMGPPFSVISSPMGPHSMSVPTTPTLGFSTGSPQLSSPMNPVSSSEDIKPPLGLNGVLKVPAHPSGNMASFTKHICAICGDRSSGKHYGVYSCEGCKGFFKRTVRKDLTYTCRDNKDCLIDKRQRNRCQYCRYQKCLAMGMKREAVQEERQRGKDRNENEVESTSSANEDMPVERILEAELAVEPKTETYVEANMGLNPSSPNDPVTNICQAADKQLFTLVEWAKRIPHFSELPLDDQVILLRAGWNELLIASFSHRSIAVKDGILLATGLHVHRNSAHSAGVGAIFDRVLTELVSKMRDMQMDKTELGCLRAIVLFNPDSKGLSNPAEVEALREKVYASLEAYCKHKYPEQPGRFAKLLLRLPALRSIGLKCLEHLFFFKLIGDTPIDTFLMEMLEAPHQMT

CC(=NC#N)N(C)Cc1ccc(Cl)nc1
inactive: all assays above

O=C(Cl)/C=C/C(=O)Cl
inactive: all assays above

C[C@]12C=CC(=O)C=C1CC[C@@H]1[C@@H]2CC[C@@]2(C)[C@H]1CC[C@]2(C)O
inactive: all assays above

CCC(CC)(CNC(=O)CCCO)c1cccc(OC)c1
inactive: all assays above

C=C1CC[C@@]2(O)[C@H]3Cc4ccc(O)c5c4[C@@]2(CCN3CC2CC2)[C@H]1O5
inactive: all assays above

CC(C)NCC(O)c1ccc([N+](=O)[O-])cc1 (stereo not given)
inactive: all assays above

CC(C)(N)Cc1ccc(Cl)cc1
inactive: all assays above

CC(Cl)(Cl)Cl
inactive: all assays above

CCc1cc(OC)c(C[C@H](C)N)cc1OC
not listed: [1]
inactive: all other assays above

N#CC(Br)(Br)C(N)=O
active: [10] 1.55 µM | [13] 4.86 µM
inactive: all other assays above

O=C(Cl)CCl
inactive: all assays above

C=CC(=O)OCCN(C)C
inactive: all assays above

O=c1[nH]c2ccccc2o1
inactive: all assays above

CCNP(=S)(OC)O/C(C)=C/C(=O)OC(C)C (stereo not given)
inactive: all assays above

COP(=O)(OC)O/C(C)=C/C(=O)N(C)C
not listed: [1] | [12] | [14]
inactive: all other assays above

C(COCC1CO1)OCC1CO1 (stereo not given)
not listed: [14]
inactive: all other assays above

O=C(Cl)C(Cl)(Cl)Cl
not listed: [1]
inactive: all other assays above

NC(=O)OCCCc1ccccc1
inactive: all assays above

CC(C)[C@]12CC(=O)[C@H](C)[C@H]1C2
inactive: all assays above
